Compounds without any hit were thinned out: in the full panel of roughly 83,000, 20% have a hit.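 Single-concentration screen, 48 h exposure, 96-well plates. Endpoint: percent growth. Below 10 = active.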 Values without a mark were called inactive. Activity calls are given as the source filed them.

Test in all cases: NCI-60 one-dose screen, 48 h (100 = growth as untreated, 0 = no growth, -100 = all killed)
One test has as its system SK-MEL-2 melanoma. The note with it: 10 µM unless noted.
The test system of the next test is EKVX NSCLC. As to conditions: 10 µM unless noted.
For the next test, the system named is SN12C renal. As to conditions: 10 µM unless noted.
A further test has as its system UO-31 renal. As to conditions: 10 µM unless noted.
The subject of the next test is TK-10 renal. The note with it: 10 µM unless noted.
The test system of another test is ACHN renal. As to conditions: 10 µM unless noted.
In another test the test system is CAKI-1 renal. As to conditions: 10 µM unless noted.
The next test deals with A498 renal. As to conditions: 10 µM unless noted.
The next test relates to CCRF-CEM leukemia. As to conditions: 10 µM unless noted.
The test system of another test is MOLT-4 leukemia. The note with it: 10 µM unless noted.
Another test relates to SR leukemia. As to conditions: 10 µM unless noted.
Another test deals with RPMI-8226 leukemia. The note with it: 10 µM unless noted.
The subject of another test is OVCAR-8 ovarian. The note with it: 10 µM unless noted.
In the next test the test system is OVCAR-5 ovarian. The note with it: 10 µM unless noted.
In a further test the test system is OVCAR-4 ovarian. The note with it: 10 µM unless noted.
For another test, the system named is SK-OV-3 ovarian. The note with it: 10 µM unless noted.
A further test deals with IGROV1 ovarian. As to conditions: 10 µM unless noted.
For the next test, the system named is OVCAR-3 ovarian. The note with it: 10 µM unless noted.
In another test the test system is HS 578T breast. The note with it: 10 µM.
The subject of a further test is NCI/ADR-RES ovarian. The note with it: 10 µM unless noted.

Regarding `C=C(C)[C@@H]1CC[C@]2(C)[C@H](CC=C3[C@@H]4C[C@](C)(C(=O)N5CCN(C)CC5)CC[C@]4(C)CC[C@]32C)[C@@]1(C)CCC#N`, the growth in the test with SK-MEL-2 melanoma is 76.4%; with EKVX NSCLC, 85.6%; in the test on SN12C renal, 75.2%; in the test with UO-31 renal it was 66.1%; in the test on TK-10 renal it was 75.8%; in the test on ACHN renal it was 80.4%. Further, the growth is 63% with CAKI-1 renal; 97% in the test with A498 renal; 34.1% in the test on CCRF-CEM leukemia; 32.1% in the test on MOLT-4 leukemia; 39.4% with SR leukemia; 32% in the test on RPMI-8226 leukemia. Further, the growth was 74.7% in the test on OVCAR-8 ovarian; 88.2% in the test on OVCAR-5 ovarian; 62.9% in the test on OVCAR-4 ovarian; 63.3% with SK-OV-3 ovarian; 76.4% with IGROV1 ovarian; 55.3% in the test with OVCAR-3 ovarian. For the same compound, the growth in the test with HS 578T breast was 81.4%; in the test on NCI/ADR-RES ovarian, 75.6%.

Consider `C#CC[C@@H]1C[C@]2(C)[C@H]3CC=C4[C@H]5[C@@H](C)[C@H](C)CC[C@]5(C(=O)NCCCCN)CC[C@@]4(C)[C@]3(C)CC[C@H]2C(C)(C)[C@H]1OC(C)=O`, for which the growth in the test on SK-MEL-2 melanoma was 101%; with EKVX NSCLC, 96%; with SN12C renal, 73.8%; in the test on UO-31 renal, 59.4%; with TK-10 renal, 97.7%; in the test on ACHN renal it was 89.5%. Besides, the growth in the test on CAKI-1 renal is 50.5%; with A498 renal it was 118%; in the test with CCRF-CEM leukemia, 30%; in the test with MOLT-4 leukemia, 14.9%; with SR leukemia, -19.2% (active); with RPMI-8226 leukemia, 5.75% (active). Also, the growth with OVCAR-8 ovarian was 63.7%; in the test with OVCAR-5 ovarian it was 108%; in the test with OVCAR-4 ovarian, 68.3%; in the test with SK-OV-3 ovarian, 109%; with IGROV1 ovarian, 74.8%; with OVCAR-3 ovarian, 55.6%. Also, the values for the growth in the test on HS 578T breast and with NCI/ADR-RES ovarian were 102% and 86.1%, respectively.

On to `CCN(CC)CCCC(C)Nc1cnc(C(=O)Nc2ccc(Cl)c3cccnc23)cn1` (stereo not given), for which the growth in the test on SK-MEL-2 melanoma is 57.8%; with EKVX NSCLC it was 66.1%; with SN12C renal it was 31.7%; with UO-31 renal it was 23.8%; in the test on TK-10 renal, 57.6%; in the test with ACHN renal, -54.8% (active). Moreover, the growth was 23.1% with CAKI-1 renal; 54% in the test with A498 renal; 5.29% (active) in the test on CCRF-CEM leukemia; 2.9% (active) in the test with MOLT-4 leukemia; 1.42% (active) with SR leukemia; 2.2% (active) in the test on RPMI-8226 leukemia. Further, the growth in the test on OVCAR-8 ovarian is 27.3%; in the test on OVCAR-5 ovarian it was 53.3%; with OVCAR-4 ovarian, 51.3%; with SK-OV-3 ovarian, 79.5%; in the test with IGROV1 ovarian, 44.2%; with OVCAR-3 ovarian, -23.7% (active). The growth with HS 578T breast was 51.4%; in the test with NCI/ADR-RES ovarian it was 52.2%.

As for `O=[N+]([O-])c1cccc(N=C(Nc2cccc([N+](=O)[O-])c2)c2ccccc2)c1`, the growth is 77.9% with SK-MEL-2 melanoma; 81.4% with EKVX NSCLC; 83.4% with SN12C renal; 40.5% in the test on UO-31 renal; 78.8% in the test on TK-10 renal; 93.8% in the test with ACHN renal. For the same compound, the growth in the test with CAKI-1 renal was 80.3%; in the test on A498 renal it was 104%; in the test with CCRF-CEM leukemia it was 65.3%; with MOLT-4 leukemia it was 59.4%; with SR leukemia, 70.4%; in the test on RPMI-8226 leukemia, 58.2%. Besides, the growth with OVCAR-8 ovarian was 93.4%; in the test on OVCAR-5 ovarian, 99.9%; in the test with OVCAR-4 ovarian, 84.7%; in the test with SK-OV-3 ovarian, 107%; in the test with IGROV1 ovarian, 84.4%; in the test with OVCAR-3 ovarian, 88.2%. Also, the figures for the growth in the test with HS 578T breast and in the test with NCI/ADR-RES ovarian were 97.9% and 75.6%, respectively.

`COc1ccc2nc(NC(=O)/C(=C/c3cc(OC)c(OC)c(OC)c3)c3ccc(OC)c(OC)c3)sc2c1`: the growth was 95.6% in the test with SK-MEL-2 melanoma; 77.8% in the test on EKVX NSCLC; 99.9% in the test on SN12C renal; 67.4% in the test with UO-31 renal; 98.5% in the test on TK-10 renal; 94.9% in the test on ACHN renal. Further, the growth in the test on CAKI-1 renal is 75.9%; in the test on A498 renal it was 95.7%; in the test on CCRF-CEM leukemia it was 98.6%; in the test with MOLT-4 leukemia it was 83.7%; in the test with SR leukemia, 73%; in the test on RPMI-8226 leukemia it was 96.6%. The growth with OVCAR-8 ovarian was 90%; in the test with OVCAR-5 ovarian, 91.9%; in the test with OVCAR-4 ovarian, 93.4%; in the test with SK-OV-3 ovarian it was 104%; with IGROV1 ovarian it was 81.6%; with OVCAR-3 ovarian, 84.4%. For the same compound, the growth in the test with HS 578T breast was 103%; with NCI/ADR-RES ovarian it was 89%.

In the case of `COc1ccc2[nH]c(C(=O)OCc3ccc4cccc(O)c4n3)cc2c1`, the growth was -20.3% (active) with SK-MEL-2 melanoma; -78% (active) with EKVX NSCLC; -74.8% (active) in the test on SN12C renal; -100% (active) with UO-31 renal; -89.2% (active) in the test with TK-10 renal; -98.4% (active) in the test on ACHN renal. In addition, the growth with CAKI-1 renal is -97.6% (active); with A498 renal it was 36.5%; in the test on CCRF-CEM leukemia, 4.41% (active); in the test with MOLT-4 leukemia, -11.5% (active); with SR leukemia, -3.51% (active); in the test on RPMI-8226 leukemia, -45.9% (active). Moreover, the growth in the test with OVCAR-8 ovarian is 0.942% (active); with OVCAR-5 ovarian, -66.6% (active); in the test with OVCAR-4 ovarian, -59.2% (active); with SK-OV-3 ovarian, 68.4%; in the test with IGROV1 ovarian it was -91.2% (active); in the test on OVCAR-3 ovarian it was -84.8% (active). The results for the growth in the test with HS 578T breast and in the test on NCI/ADR-RES ovarian were -8.82% (active) and -18.9% (active), respectively.

For `Cc1cc(-c2nnc(/C=C/c3ccc4c(c3)OCO4)o2)n[nH]1`, the growth is 30.1% with SK-MEL-2 melanoma; 90.6% in the test on EKVX NSCLC; 85.5% with SN12C renal; 70.1% with UO-31 renal; 81.8% with TK-10 renal; 95.7% in the test with ACHN renal. Moreover, the growth is 59.8% with CAKI-1 renal; 73.2% in the test with A498 renal; 58.1% in the test on CCRF-CEM leukemia; 69.7% with MOLT-4 leukemia; 18.7% with SR leukemia; 66.5% in the test with RPMI-8226 leukemia. Besides, the growth in the test with OVCAR-8 ovarian was 91.5%; with OVCAR-5 ovarian, 92.2%; with OVCAR-4 ovarian it was 96.8%; with SK-OV-3 ovarian, 80.6%; with IGROV1 ovarian it was 40.7%; in the test with OVCAR-3 ovarian it was 63.4%. Further, the growth is 80% in the test with HS 578T breast and 31.3% with NCI/ADR-RES ovarian.
